Assay results: the supplement of paper PMC11732987, “Enantioselective OTUD7B fragment discovery through chemoproteomics screening and high-throughput optimisation” (Communications Chemistry, 2025)

Experiments:
Assay in all cases: log2 ratio of Biotin-Ahx-Ub-VS probe labelling (fragment/DMSO); higher = less target engagement (more negative = stronger competition), active = hit call of the paper (q ≤ 0.05, log2 ratio ≤ -1)
Settings in all cases: compound concentration: 200 uM; treatment time: 3 h
USP19 = target: T1, USP19 (UniProt O94966)
T1 sequence (whole entry): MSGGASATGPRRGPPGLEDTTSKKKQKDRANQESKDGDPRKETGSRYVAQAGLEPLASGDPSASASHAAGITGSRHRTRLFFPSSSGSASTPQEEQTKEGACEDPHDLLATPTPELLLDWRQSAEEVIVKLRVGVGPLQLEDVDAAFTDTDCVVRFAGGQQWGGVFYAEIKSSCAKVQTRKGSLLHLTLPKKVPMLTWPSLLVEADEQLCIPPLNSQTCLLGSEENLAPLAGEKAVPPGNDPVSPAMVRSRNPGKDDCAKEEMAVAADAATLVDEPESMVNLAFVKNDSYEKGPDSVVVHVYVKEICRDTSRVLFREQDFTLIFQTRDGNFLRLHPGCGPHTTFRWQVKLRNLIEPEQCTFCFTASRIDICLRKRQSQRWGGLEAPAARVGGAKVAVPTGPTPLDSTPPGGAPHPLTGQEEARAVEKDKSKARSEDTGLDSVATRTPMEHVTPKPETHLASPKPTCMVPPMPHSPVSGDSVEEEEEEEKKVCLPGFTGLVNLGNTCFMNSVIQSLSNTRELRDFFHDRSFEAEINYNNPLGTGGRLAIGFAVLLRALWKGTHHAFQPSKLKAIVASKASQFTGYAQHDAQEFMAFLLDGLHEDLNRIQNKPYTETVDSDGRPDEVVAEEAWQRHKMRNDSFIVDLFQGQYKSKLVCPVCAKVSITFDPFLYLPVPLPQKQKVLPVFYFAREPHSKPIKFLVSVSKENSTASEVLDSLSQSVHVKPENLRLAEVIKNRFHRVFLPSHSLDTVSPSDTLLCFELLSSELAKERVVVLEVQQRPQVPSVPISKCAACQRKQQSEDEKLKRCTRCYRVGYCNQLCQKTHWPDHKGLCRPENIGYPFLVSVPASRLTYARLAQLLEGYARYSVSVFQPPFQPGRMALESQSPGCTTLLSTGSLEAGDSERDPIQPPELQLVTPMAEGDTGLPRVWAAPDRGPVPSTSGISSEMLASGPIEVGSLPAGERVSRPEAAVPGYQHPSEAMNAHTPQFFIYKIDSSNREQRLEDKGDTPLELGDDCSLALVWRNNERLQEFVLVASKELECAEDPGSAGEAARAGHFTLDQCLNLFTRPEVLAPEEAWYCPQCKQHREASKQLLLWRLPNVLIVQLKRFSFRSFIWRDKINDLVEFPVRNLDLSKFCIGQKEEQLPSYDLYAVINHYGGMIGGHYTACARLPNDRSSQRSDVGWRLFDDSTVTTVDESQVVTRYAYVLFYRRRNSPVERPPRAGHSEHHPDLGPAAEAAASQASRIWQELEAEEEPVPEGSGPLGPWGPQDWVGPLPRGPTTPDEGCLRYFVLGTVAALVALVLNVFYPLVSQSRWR
Outline: (§1)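 Average log2 ratios of fragment over vehicle were obtained by unpaired t-test from global-median-normalised Spectronaut label-free quantities. Proteins with ≥2 unique peptides were included. HEK293T lysate (495 µg per sample) was treated in triplicate with fragment at 200 µM or vehicle for 3 h, then with Biotin-Ahx-Ub-VS at 0.5 µM final for 1 h, and labelled DUBs were NeutrAvidin-enriched and run by diaPASEF LC-MS/MS.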

USP22 = target: T2, USP22 (UniProt Q9UPT9)
T2 sequence (whole entry): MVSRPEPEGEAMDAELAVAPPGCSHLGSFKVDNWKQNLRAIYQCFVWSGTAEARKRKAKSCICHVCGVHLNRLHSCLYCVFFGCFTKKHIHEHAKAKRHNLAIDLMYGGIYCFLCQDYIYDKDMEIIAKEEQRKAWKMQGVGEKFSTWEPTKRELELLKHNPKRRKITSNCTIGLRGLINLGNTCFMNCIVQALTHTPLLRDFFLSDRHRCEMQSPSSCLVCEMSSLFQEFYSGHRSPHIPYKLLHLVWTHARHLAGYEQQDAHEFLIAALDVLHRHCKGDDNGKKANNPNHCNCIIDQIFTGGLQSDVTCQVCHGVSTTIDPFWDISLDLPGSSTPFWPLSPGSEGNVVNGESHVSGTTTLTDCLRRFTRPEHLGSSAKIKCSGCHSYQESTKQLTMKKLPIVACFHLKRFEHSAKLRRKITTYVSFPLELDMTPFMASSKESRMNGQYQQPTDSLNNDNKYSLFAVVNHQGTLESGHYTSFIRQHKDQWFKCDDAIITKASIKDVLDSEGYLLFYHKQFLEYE
Outline: as §1

USP24 = USP24 (UniProt Q9UPU5)
Sequence of USP24 (Q9UPU5 whole entry): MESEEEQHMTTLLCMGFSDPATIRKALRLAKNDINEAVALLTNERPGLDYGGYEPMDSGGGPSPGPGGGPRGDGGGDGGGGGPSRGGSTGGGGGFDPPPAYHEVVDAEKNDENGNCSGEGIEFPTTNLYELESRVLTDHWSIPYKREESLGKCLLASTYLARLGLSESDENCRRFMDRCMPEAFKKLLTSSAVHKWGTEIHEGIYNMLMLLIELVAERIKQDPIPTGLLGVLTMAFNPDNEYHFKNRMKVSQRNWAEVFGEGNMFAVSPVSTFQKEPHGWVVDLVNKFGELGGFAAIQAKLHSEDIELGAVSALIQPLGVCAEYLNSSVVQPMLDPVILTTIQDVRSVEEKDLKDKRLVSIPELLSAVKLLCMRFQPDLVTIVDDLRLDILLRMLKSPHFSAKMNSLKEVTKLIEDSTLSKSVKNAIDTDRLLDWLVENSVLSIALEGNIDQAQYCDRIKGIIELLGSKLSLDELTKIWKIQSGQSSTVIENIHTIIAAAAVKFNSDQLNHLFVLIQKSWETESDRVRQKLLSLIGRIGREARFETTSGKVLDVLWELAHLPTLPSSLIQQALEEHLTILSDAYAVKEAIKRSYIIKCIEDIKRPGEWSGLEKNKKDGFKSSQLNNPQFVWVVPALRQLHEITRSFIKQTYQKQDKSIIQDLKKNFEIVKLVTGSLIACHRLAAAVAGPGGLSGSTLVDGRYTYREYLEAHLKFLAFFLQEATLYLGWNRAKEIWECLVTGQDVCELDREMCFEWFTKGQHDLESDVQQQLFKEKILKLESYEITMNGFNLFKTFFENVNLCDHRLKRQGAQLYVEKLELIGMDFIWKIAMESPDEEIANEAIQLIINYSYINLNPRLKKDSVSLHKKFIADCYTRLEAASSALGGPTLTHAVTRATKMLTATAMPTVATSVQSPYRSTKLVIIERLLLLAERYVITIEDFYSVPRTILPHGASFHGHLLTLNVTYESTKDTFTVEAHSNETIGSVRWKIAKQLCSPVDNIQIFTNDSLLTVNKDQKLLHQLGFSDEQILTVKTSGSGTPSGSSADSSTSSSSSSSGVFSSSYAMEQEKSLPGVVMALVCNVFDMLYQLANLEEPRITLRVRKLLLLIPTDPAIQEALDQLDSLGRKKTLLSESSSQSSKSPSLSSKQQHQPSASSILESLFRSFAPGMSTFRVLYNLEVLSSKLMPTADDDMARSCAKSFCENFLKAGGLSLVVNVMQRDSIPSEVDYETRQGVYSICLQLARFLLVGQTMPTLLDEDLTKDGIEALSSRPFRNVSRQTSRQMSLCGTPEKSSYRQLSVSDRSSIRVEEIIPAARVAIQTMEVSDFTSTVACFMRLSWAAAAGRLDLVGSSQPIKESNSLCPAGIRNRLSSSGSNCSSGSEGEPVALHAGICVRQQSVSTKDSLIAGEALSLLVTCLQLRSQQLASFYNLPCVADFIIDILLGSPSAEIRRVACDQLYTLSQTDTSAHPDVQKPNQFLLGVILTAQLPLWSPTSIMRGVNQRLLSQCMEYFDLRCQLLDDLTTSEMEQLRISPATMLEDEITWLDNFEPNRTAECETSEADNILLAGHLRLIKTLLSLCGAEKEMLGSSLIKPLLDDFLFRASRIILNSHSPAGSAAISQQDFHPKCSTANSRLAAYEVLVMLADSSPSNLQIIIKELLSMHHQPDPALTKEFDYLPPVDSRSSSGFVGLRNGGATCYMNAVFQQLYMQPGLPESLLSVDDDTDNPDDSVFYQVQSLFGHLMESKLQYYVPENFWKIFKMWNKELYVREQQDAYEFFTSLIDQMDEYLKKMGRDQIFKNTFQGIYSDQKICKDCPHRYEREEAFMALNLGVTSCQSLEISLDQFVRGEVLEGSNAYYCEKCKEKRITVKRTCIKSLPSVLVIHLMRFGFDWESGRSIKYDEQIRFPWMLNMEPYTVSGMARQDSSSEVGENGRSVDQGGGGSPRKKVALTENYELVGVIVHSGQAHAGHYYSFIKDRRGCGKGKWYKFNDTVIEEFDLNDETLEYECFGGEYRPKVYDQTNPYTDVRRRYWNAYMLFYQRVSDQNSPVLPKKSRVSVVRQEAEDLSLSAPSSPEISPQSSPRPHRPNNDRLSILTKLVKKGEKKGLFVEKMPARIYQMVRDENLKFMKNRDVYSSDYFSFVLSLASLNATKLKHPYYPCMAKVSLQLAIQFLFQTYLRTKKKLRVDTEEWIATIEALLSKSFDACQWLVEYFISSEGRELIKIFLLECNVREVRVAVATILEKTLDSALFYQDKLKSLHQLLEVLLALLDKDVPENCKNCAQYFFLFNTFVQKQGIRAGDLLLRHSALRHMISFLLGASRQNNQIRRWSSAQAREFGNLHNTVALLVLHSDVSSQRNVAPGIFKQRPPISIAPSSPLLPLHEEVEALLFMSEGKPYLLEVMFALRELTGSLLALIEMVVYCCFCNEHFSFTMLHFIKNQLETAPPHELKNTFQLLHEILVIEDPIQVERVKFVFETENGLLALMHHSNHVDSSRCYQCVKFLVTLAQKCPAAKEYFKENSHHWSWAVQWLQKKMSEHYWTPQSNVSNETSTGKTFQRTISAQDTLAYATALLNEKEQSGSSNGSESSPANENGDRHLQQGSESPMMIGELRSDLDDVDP
Outline: as §1

USP25 = target: T3, USP25 (UniProt Q9UHP3)
T3 sequence (whole entry): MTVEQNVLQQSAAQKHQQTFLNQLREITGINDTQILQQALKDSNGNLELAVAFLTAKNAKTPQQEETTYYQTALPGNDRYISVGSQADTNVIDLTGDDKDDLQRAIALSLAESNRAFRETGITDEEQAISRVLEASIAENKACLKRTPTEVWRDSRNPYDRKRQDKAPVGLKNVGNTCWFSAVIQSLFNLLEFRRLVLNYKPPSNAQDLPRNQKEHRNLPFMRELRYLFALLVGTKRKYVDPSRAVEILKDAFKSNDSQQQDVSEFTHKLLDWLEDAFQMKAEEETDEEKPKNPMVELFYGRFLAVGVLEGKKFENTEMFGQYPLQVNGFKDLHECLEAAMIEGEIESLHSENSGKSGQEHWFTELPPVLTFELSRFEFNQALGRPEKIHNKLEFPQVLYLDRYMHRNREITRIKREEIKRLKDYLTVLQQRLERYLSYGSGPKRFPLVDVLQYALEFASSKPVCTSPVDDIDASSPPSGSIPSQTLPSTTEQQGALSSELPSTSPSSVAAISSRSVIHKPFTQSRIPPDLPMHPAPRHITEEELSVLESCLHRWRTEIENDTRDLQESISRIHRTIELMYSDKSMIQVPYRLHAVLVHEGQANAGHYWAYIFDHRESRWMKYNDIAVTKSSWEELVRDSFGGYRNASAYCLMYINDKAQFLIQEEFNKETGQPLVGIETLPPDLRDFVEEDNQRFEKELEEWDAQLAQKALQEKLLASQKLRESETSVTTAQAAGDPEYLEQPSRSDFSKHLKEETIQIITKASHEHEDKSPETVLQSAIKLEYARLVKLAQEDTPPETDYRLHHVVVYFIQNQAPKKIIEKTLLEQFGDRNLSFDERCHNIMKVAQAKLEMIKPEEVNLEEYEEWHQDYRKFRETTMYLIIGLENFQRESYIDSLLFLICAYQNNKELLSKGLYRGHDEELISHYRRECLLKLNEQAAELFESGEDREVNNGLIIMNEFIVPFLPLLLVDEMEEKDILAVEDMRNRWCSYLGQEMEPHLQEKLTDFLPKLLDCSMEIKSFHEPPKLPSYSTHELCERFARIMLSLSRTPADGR
Outline: as §1

USP28 = target: T4, USP28 (UniProt Q96RU2)
T4 sequence (whole entry): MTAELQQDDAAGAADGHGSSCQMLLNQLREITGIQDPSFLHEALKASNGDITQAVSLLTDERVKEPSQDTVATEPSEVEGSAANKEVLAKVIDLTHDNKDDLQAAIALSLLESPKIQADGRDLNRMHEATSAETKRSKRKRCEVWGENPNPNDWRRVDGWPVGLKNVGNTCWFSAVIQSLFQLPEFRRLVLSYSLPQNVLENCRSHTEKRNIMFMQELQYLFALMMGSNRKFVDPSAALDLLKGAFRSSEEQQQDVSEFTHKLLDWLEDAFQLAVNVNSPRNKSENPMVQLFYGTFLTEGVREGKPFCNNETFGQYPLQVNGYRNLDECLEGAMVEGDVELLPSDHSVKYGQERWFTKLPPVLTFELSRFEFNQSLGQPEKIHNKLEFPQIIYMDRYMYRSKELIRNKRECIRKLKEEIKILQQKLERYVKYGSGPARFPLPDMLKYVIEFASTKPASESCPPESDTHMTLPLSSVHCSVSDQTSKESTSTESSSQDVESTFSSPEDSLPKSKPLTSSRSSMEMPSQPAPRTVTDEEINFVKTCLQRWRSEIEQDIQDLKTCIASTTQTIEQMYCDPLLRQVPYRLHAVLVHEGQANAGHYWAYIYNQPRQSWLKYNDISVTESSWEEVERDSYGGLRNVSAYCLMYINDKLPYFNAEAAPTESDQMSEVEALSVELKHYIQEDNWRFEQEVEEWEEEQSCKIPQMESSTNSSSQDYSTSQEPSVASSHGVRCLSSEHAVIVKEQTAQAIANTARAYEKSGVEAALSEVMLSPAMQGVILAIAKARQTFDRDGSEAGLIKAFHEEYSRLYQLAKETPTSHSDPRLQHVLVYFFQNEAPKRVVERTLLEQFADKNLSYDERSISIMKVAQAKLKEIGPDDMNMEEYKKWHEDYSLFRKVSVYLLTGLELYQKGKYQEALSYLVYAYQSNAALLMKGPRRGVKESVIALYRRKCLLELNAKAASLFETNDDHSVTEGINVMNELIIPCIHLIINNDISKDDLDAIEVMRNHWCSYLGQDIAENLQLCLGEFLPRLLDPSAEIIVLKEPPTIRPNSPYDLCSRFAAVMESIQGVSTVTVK
Outline: as §1

Measured: log2 ratio of Biotin-Ahx-Ub-VS probe labelling

O=C(CCl)NCCc1cccc2ccccc12
inactive: USP19 0.0202 | USP22 -0.385 | USP24 -0.0928 | USP25 -0.0781 | USP28 -0.212
